Measured values reported in PubChem BioAssay (NCI).
“And” between values parts separate entries of the source, which are not always exact repeats. Equal entries are not always repeated. The panel holds about 83,000 compounds, 20% with a hit somewhere; the sample as a whole holds those more often.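 Testing used 96-well plates and a 48-hour single-concentration exposure. Example: -40 means 40% of the starting cells died.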 The source made the active and inactive calls. The calls were made as follows: active = growth percent below 10; inactive = the rest.

Tested on: HL-60(TB) leukemia
Assay: NCI-60 one-dose screen, 48 h (100 = growth as untreated, 0 = no growth, -100 = all killed)
Conditions: 10 µM unless noted

Structure (SMILES)	growth
Cc1ccc(NCCN2CCCCC2)c2c(=O)c3ccccc3sc12	1.52% (active)
COc1ccc2c(c1)NC1=C(C(=O)OC1)C2c1cc(OC)c2c(c1)OCO2 (stereo not given)	0.722% (active)
O=C(NO)c1ccc(-n2nc(-c3ccccc3)c3ccccc32)cc1	62.4% (inactive)
COc1ccc(N=C2NN=C(c3ccc(F)cc3)CS2)cc1OC	84.5% (inactive)
COC(=O)/C=C/c1cc(O)c2oc(-c3ccc(O)c(O)c3)c(C(=O)OC)c2c1	6.46% (active)
CC(=O)C1=C(O)C=C2Oc3c(C(=O)/C=C/c4c(Cl)cccc4Cl)c(O)c(C)c(O)c3[C@]2(C)C1=O	-39.3% (active)
CN(C)Cc1ccccn1	108% (inactive)
S=C(NCc1ccc2c(c1)OCO2)N1CCN(c2ncnc3c2oc2ccccc23)CC1	19.7% (inactive)
Cc1ccc(S(=O)(=O)Oc2ccc([N+](=O)[O-])cc2[N+](=O)[O-])cc1	47.9% (inactive)
Cn1c(-c2c(N)n(Cc3ccc(C(F)(F)F)cc3)c3nc(C#N)c(C#N)nc23)nc2ccccc21	-54.6% (active)
COc1ccccc1/C=C1\Oc2cc(OCCCN3CCCC3)ccc2C1=O	78.7% (inactive)
COc1ccc(-c2nnc(COc3ccc(NC(=O)Nc4ccc(Cl)c(C(F)(F)F)c4)cc3F)o2)cc1	-18.5% (active)
CCOC(=O)NC(/C=C/c1ccccc1)NC(=O)OCC	103% (inactive)
COc1cc(/C=C2/Oc3cc4occc4c(OC)c3C2=O)ccc1OCC(=O)Nc1ccncc1	106% (inactive)
CC(=O)Oc1ccc(C2(c3ccc(OC(C)=O)cc3)C(=O)Nc3ccccc32)cc1	75.5% (inactive) and 119% (inactive)
C=C1C(=O)O[C@H]2[C@H]1CC/C(COC(=O)/C=C/C(=O)NCc1ccc(Cn3c(=O)sn(-c4ccccc4)c3=O)cc1)=C\CC[C@@]1(C)O[C@@H]21	-54.7% (active)
CCCCN1C(=O)/C(=c2\sc3n(c2=O)C2C(NN=3)N(CC)C(=O)N2CC)c2ccccc21 (stereo not given)	-52.2% (active)
O=[N+]([O-])c1cccc2ccc(N/N=C/c3ccccc3O)nc12	40.7% (inactive) and 50.5% (inactive)
Cc1oc(-c2ccc(Cl)cc2)nc1/C=C/C(=O)c1ccccc1	97.1% (inactive)
NC(=O)c1ccc[n+](Cc2ccccc2)c1	152% (inactive)

Structure (SMILES)	growth
OCc1cccnc1	117% (inactive)
C[C@H](NC(=O)[C@@H](C)N)[C@H](Oc1ccc2c(cnn2-c2ccc(F)cc2)c1)c1ccc2c(c1)OCCO2	25.8% (inactive)
CCN1c2ccccc2C(Cl)(c2ccc(N(C)C)cc2)c2ccccc21	14% (inactive)
CC(C)NCCCNC1=C(Cl)C(=O)c2ccccc2C1=O	11.5% (inactive)
Cc1ccc(C)c2c1C(=O)OC2=O	29.7% (inactive)
Nc1nc(N)nc(NCc2ccccc2)n1	98.6% (inactive)
COc1ccc(Nc2nnc(-c3ccc(OC)c(OC)c3)o2)cc1	84.2% (inactive)
N#Cc1ccc(/C=C/C(=O)c2ccccc2)cc1	-15.6% (active) and 17.7% (inactive)
c1ccc2c(CC3=NCCN3)cccc2c1	107% (inactive) and 103% (inactive)
CC(=O)OC1CC2C(C)(C)OC3CC(=O)OCC32C2CCC3(C)C(=CCC3c3ccoc3)C12C (stereo not given)	116% (inactive)
CCOc1nc(-c2ccccc2)cc2c(O)c(C(=O)N/N=C/c3ccccc3O)[nH]c(=O)c12	133% (inactive)
O=C(N/N=C/c1ccc(F)cc1)c1ccc(C(F)(F)F)nc1Nc1cccc(C(F)(F)F)c1	-37.2% (active)
COCCCNc1nc(NC(=O)c2ccc(F)cc2C)cc(-c2cccnc2)n1	106% (inactive)
CC(C)N1CCN(Cc2ccc3c(NNC(=O)c4ccccc4)nc4cc(F)ccc4n23)CC1	8.42% (active)
CCOC(=O)c1c(SC)nn(-c2cc(=O)[nH]c3ccc(Br)cc23)c1N	103% (inactive)
O=C1N(C2CCCCC2)C(=O)N1C1CCCCC1	-16.2% (active)
COc1ccc(C2C3=C(COC3=O)N(CCO)c3cc(OC)c(OC)cc32)cc1 (stereo not given)	89% (inactive)
CN(C=O)c1ccccc1	101% (inactive)
NS(=O)(=O)c1ccc(C2C3=C(CCCC3=O)OC3=C2C(=O)c2ccccc2C3=O)cc1 (stereo not given)	-40.5% (active)
COc1ccc(C(=O)N2N=C(c3ccc(F)cc3)CC2c2cn(-c3ccccc3)nc2-c2ccccc2)cc1 (stereo not given)	32.5% (inactive)
